According to PMC7819943, “Rice protein-binding microarrays: a tool to detect cis-acting elements near promoter regions in rice”:
In all, about 35,000 sequences were measured (“fluorescence intensity (a.u.)”: median about 10,000, highest 2% from about 52,000 on). The full list was thinned out, with the highest values kept by preference.

molecular target: T1, OsWOX13 (Oryza sativa, UniProt Q5QMM3 1-267); assay: protein-binding microarray (RPBM); PBS, 2% BSA, 51.3 ng/ul salmon testes DNA, 50 uM zinc acetate, 200 nM TF, 25 C, 1 h; high values mean tight binding; conditions: protein: recombinant; tags: N-terminal polyhistidine and DsRed monomer fusion (pET32a); label: CyDye5-dUTP incorporated in the synthesized complementary strand; 3' TTTTT single-stranded linker to array surface; dsDNA, one strand shown
T1 sequence: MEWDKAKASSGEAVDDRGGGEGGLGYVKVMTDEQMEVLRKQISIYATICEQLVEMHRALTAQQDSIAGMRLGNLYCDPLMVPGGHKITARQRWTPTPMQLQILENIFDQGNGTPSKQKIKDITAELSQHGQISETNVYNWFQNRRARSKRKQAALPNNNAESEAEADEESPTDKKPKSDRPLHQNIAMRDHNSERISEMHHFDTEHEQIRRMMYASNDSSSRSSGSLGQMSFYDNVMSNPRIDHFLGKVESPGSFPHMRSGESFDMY
Method in brief: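 Transcription factors, each fused N-terminally to a polyhistidine tag and DsRed, were expressed in E. coli BL21-CodonPlus and purified on Ni–NTA. A custom Agilent array was made double-stranded by primer extension with Cy5-dUTP and blocked with 2% BSA. It was incubated with 200 nM protein in PBS, 2% BSA, salmon testes DNA and 50 µM zinc acetate at 25 °C for 1 h, then washed. The binding signal is per-feature fluorescence intensity (arbitrary units) read on an Axon 4000B scanner.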

Sequence	binding signal
TTTACACTATAATTATATTCACTTATACATTGTAATTACACGGAGTCACCTAGTGCAG	13800 fluorescence intensity (a.u.)
TATAATTGATTATTTTAATTTCTTTTGCTATTAATAGTCACGGAGTCACCTAGTGCAG	64700 fluorescence intensity (a.u.)
AATATATTGACATTGATATCTTATAAAGAGCCTATAGATACGGAGTCACCTAGTGCAG	5820 fluorescence intensity (a.u.)
TTCATGATATCAATTTATGAGCATCAAAAGATTACCATGCCGGAGTCACCTAGTGCAG	6980 fluorescence intensity (a.u.)
TAGAAGTTTGATTGAAATTGAAACGATATGATGGAAAAGTCGGAGTCACCTAGTGCAG	44500 fluorescence intensity (a.u.)
TCTGCTTAAAAGGATGATTAAATTTTAGATTAAAGTGGCGCGGAGTCACCTAGTGCAG	10200 fluorescence intensity (a.u.)
TTGCACTGATTTTGTAACTTAAGGGATACGTCGTATCCGGCGGAGTCACCTAGTGCAG	6500 fluorescence intensity (a.u.)
TGTGAAAATGGATAATTAAGGGATCCCAAAGACCCATAAGCGGAGTCACCTAGTGCAG	10800 fluorescence intensity (a.u.)
CCAAGATGAATTGGAACTTTGCACACCAACCAAATAGGGGCGGAGTCACCTAGTGCAG	3580 fluorescence intensity (a.u.)
TACTGATGAGCCACTGACGGGTGGGGCCAGTTGACTGACACGGAGTCACCTAGTGCAG	6930 fluorescence intensity (a.u.)
GATAATAGATAATAGATAGATTGAAGATTAGGAAAGGGAACGGAGTCACCTAGTGCAG	54800 fluorescence intensity (a.u.)
ATTGATTGATAAACCCTACTGCTTCTCGCCGCCGCCGCCGCGGAGTCACCTAGTGCAG	55100 fluorescence intensity (a.u.)
TCCCCTTGATTGATTGATCACCATTATTATAACATCCTCTCGGAGTCACCTAGTGCAG	64400 fluorescence intensity (a.u.)
GTTATGATTAATTGCGCCATTAGGATATTAATTAATCTGGCGGAGTCACCTAGTGCAG	54500 fluorescence intensity (a.u.)
GATTAATTAGACTTAATAAATTTGTCTCACGGTTTACGGACGGAGTCACCTAGTGCAG	40500 fluorescence intensity (a.u.)
ATGGTTGATTGCTTGATCAAGGCATGCATCACTTGCTATGCGGAGTCACCTAGTGCAG	55800 fluorescence intensity (a.u.)
AGACTAATTGAAGCTAGGATATATGATGCAAGGAGAGAGGCGGAGTCACCTAGTGCAG	29500 fluorescence intensity (a.u.)
AAAACAGTTTGATTAGCTTTCTGTCGAATCTGTCATGCATCGGAGTCACCTAGTGCAG	16500 fluorescence intensity (a.u.)
CGTTTCTGATTTGATTCTTCCAAATTTTGGGTTCCTGATTCGGAGTCACCTAGTGCAG	24800 fluorescence intensity (a.u.)
TCATCGTGGTATTAATTATTTAATAATTATAAATATATTTCGGAGTCACCTAGTGCAG	10200 fluorescence intensity (a.u.)
GCCTGCATTCATTTCCCTAATCAATCGGCTCGGATAATGTCGGAGTCACCTAGTGCAG	4450 fluorescence intensity (a.u.)
AAGCATCAATTCGTTGCCTGATTAGTACAACACTGTTGTGCGGAGTCACCTAGTGCAG	5420 fluorescence intensity (a.u.)
CCCGCTTGAATGGATGGCAATCAACACAAGGAACAGACCGCGGAGTCACCTAGTGCAG	13700 fluorescence intensity (a.u.)
ATAATTGAAAATTGATTAGAGTACCTTTTGATGAGATAGCCGGAGTCACCTAGTGCAG	57300 fluorescence intensity (a.u.)
ATGATTGATTGTAAATTAGGTTGAATAATTGATATATACTCGGAGTCACCTAGTGCAG	54800 fluorescence intensity (a.u.)
TTAAAAGTTTGATTGAAATTGGAACGATGTGATGGAAAAGCGGAGTCACCTAGTGCAG	22400 fluorescence intensity (a.u.)
ATGTATTTAATTATAGATTTAATAAAATTAATCTAGTGTTCGGAGTCACCTAGTGCAG	17500 fluorescence intensity (a.u.)

Sequence	binding signal
CCGGGTGATTGGCATGAATCTGAATGGCTGAATCCTGATGCGGAGTCACCTAGTGCAG	53400 fluorescence intensity (a.u.)
GATGGACCAATTTGATTGTTGTTGGATTCTACGATGCATGCGGAGTCACCTAGTGCAG	9950 fluorescence intensity (a.u.)
CAATGGTAAATTTATCCAGTCCAAAGTGAAAATATATGGTCGGAGTCACCTAGTGCAG	3960 fluorescence intensity (a.u.)
ACTTCTATAATATATGTAAATTACCTTTTGGCTTTGCTGACGGAGTCACCTAGTGCAG	4500 fluorescence intensity (a.u.)
AGCCTAATTAATTCGTCATTAGCATATGTGGGTTATTATACGGAGTCACCTAGTGCAG	27800 fluorescence intensity (a.u.)
CTAAAATTACATATGTAATTTAGGCACTTACATATGTAATCGGAGTCACCTAGTGCAG	19500 fluorescence intensity (a.u.)
CAATTGTGAAATAATTAATTAAATTATCATTAAGCCCCAACGGAGTCACCTAGTGCAG	30300 fluorescence intensity (a.u.)
ATAACTAATATAATCGAACCTGCCTCACTTAATATGTGGCCGGAGTCACCTAGTGCAG	4830 fluorescence intensity (a.u.)
TAGATTGATTGTTACTCCGTACATAACCTTGTCTTCTTCGCGGAGTCACCTAGTGCAG	55400 fluorescence intensity (a.u.)
CTTTAATTAATTTAACTGCCATTATTATGTACTTTCAGAGCGGAGTCACCTAGTGCAG	63200 fluorescence intensity (a.u.)
TGGGTAGGGGCAGTTAATTGGGAGGGAATTCCTCCTTCACCGGAGTCACCTAGTGCAG	8890 fluorescence intensity (a.u.)
AACCCTGATTTCCGTGCTCAACGTTTGACCGTCCGTCTTGCGGAGTCACCTAGTGCAG	4670 fluorescence intensity (a.u.)
TCCAGTCCAATCAGCCCACCATAATTTGGGCCGGAATAAGCGGAGTCACCTAGTGCAG	17600 fluorescence intensity (a.u.)
CCAAAATTTGATAGAATCTATTCCGAAGCGTCCAATGTTTCGGAGTCACCTAGTGCAG	33400 fluorescence intensity (a.u.)
AGCCTAATTACGTCATGATTTGACAATGTAATGATACCGTCGGAGTCACCTAGTGCAG	53500 fluorescence intensity (a.u.)
TTAATTGTTTTATCCTATTAATTGGTAGAAGCGGTATTTTCGGAGTCACCTAGTGCAG	26700 fluorescence intensity (a.u.)
CCTCCTGTTAACTCGTATCACCTCCCTCCCTCACTGAACCCGGAGTCACCTAGTGCAG	7850 fluorescence intensity (a.u.)
ATAGTATATGATGGATGAGATGGATGCATAGATGGATTGGCGGAGTCACCTAGTGCAG	3330 fluorescence intensity (a.u.)
AAATCCCACTCCAATCACCACCACCTCTTCTCCAATTCCACGGAGTCACCTAGTGCAG	3840 fluorescence intensity (a.u.)
AATTAACAATTTACCAAATTATTAGTTATCAACACTAATTCGGAGTCACCTAGTGCAG	11300 fluorescence intensity (a.u.)
ACCCATCACTAATCAGTAATCACAGTATTACTATTAAATTCGGAGTCACCTAGTGCAG	9220 fluorescence intensity (a.u.)
TTTTGTAACTGATCGTTATTAGATCGGATTTGTTCATTGTCGGAGTCACCTAGTGCAG	3360 fluorescence intensity (a.u.)
GAAAATGTTCCATCTGATTATAAATTATTATATTTTGGGACGGAGTCACCTAGTGCAG	4000 fluorescence intensity (a.u.)
AGTAATTTACTTGCTAGCTTGCAACTATTTCTTAGTACATCGGAGTCACCTAGTGCAG	3460 fluorescence intensity (a.u.)
AAGGCACGTTGATTGGACTAGTAGTACTACTACGTAGTAGCGGAGTCACCTAGTGCAG	18400 fluorescence intensity (a.u.)
CTTGATGATTAATCAATTCAATCTTGGCTGTCATGAGAGGCGGAGTCACCTAGTGCAG	62000 fluorescence intensity (a.u.)
ATGTCATTTTAAAGTTTAATTAATTAGATAATTACCTTCTCGGAGTCACCTAGTGCAG	17500 fluorescence intensity (a.u.)
